Experimental data: ChEMBL document CHEMBL4513216, “Probing the Open Global Health Chemical Diversity Library for Multistage-Active Starting Points for Next-Generation Antimalarials” (ACS Infect Dis, 2020)
Hit rate of the full screen: of about 65,000 compounds, about 2,100 (3.2%) showed an effect of 50% or more. The median lay at about -52%. The sample holds strong results, similar compounds and a random draw of the others, so the mix is not that of the screen.

test system: Plasmodium falciparum; experiment: Screen against P. falciparum Asexual Blood Stage (ABS), at 5uM; assay type: functional, Dd2; conditions: tested at 5 uM

Structure (SMILES)	INHIBITION [%]
Cn1cccc1C(=O)N1CCC2(CCN2c2ncccn2)C1 (configuration not stated)	-28.5
O=C(NCc1ccco1)[C@@H]1CCO[C@@H]2CCN(CC3CC3)C[C@@H]21	-37.9
Cc1cccc(-n2ncc3c2CCCC3NCC(C)(C)CO)c1C (configuration not stated)	-58.1
CN(Cc1cccnc1)C1COC2(CCN(Cc3nccs3)CC2)C1 (configuration not stated)	-52.5
COc1ccc(OC)c(C2CCN(C3CCOCC3)C2)c1 (configuration not stated)	-74.2
Cc1noc(C)c1CN1Cc2ccnn2CC(C(=O)NCC2CC2)C1 (configuration not stated)	-30.3
CN1CCC(N(C)C[C@H]2CC[C@@H](Cc3cccc(CO)c3)O2)CC1	-125
Cc1noc(C)c1CN1CCC[C@]2(C[C@@H](Oc3ccccn3)CO2)C1	-61.7
COc1ccc(C(CNC(=O)c2c(C)noc2C)N(C)C)cc1 (configuration not stated)	-125
CC(=O)NCC(=O)N1Cc2nccn2CC(COc2cccnc2)C1 (configuration not stated)	-98.1
CCCC(=O)N1Cc2ccccc2CC2(CCN(C)C2)C1 (configuration not stated)	8.68
N#CC1(C(=O)N2C[C@@H]3CC[C@H]2CN(Cc2cscn2)C3)CCOCC1	-81.2
Cc1ccc(-c2nn(C)c(C(=O)O)c2Br)cc1	-38.6
CCC[C@H]1CN(Cc2cc(C#N)n(C)c2C)C[C@@H]1N(C)C	20.2
O=C(C[C@@H]1COC[C@H]2CN(C3CCCC3)C[C@@H]12)N1CCCCO1	-31.2
CCC1c2ccsc2CCN1C(=O)NCc1cccnc1OC (configuration not stated)	46.8
COc1cccc(OCCNCc2c(C)nn(C)c2N(C)C)c1	-31.9
Cc1nc(CN2CCCCC2Cn2cncn2)nc2ccccc12 (configuration not stated)	-50.6
CC(C)CCN1CCCC12Cc1ccccc1CNC2=O (configuration not stated)	51.7
O=C(NCCN1CCCCC1)c1cccc(Cl)c1Cl	50.5
Cc1noc(C2CCN(C(=O)c3ccc(N(C)C)nc3)CC2)n1	-27
CN1CC[C@H]2[C@H](C[C@@H](Cn3cncn3)N2c2nccs2)C1	-37.1
CN(C)C1(CNC(=O)C2CCCN2Cc2ccc(F)cc2)CCOCC1 (configuration not stated)	68.7

Structure (SMILES)	INHIBITION [%]
Cc1ccc2c(c1)C1(CCNCC1)CN2C(=O)C(C)C	32.6
CCC(N)C(=O)N1CCC(OCc2ccc(Cl)c(Cl)c2)CC1 (configuration not stated)	65.5
CCc1nnc2n1CCN(CC(O)c1ccc3c(c1)OCCO3)C2 (configuration not stated)	66.3
COc1c(CNCc2ccc(N(C)C)nc2)c(C(C)C)nn1C	-79
O=C(NCc1ccco1)[C@@H]1CC[C@@H]2[C@@H](CCN2Cc2ccc(F)cc2)O1	67.2
COc1ccc(C(=O)Nc2c(C(=O)N(C)C)nn(C)c2C)cc1	-64.8
Cc1nnc2n1CCN(Cc1ncc(-c3ccccc3)o1)C2	-95.9
CC(C)c1noc(CCC(=O)N2CCSCC2)n1	-159
Cc1cnc(CN2CCN(c3nc(C)cs3)C(C)C2)cn1 (configuration not stated)	-48.9
Cc1nc(N2CCC(C)CC2)ncc1-c1cc(O)nc(N2CCCC2)n1	-113
Cn1c(=O)c2sccc2n(CC(=O)Nc2cccc(Cl)c2)c1=O	59.4
CN(C)C(=O)c1cn[nH]c1C1(C)CCCN(Cc2ccccn2)C1 (configuration not stated)	-73.2
CC1CCN(C(=O)CN2CC(c3nc(C4CC4)no3)C2)CC1	-20.1
Cc1ccsc1[C@@H]1CCN(C(=O)Cc2ccc(O)cc2)C[C@H]1O	11.1
NCC(=O)N1CCCC1c1nccnc1Nc1ncccn1 (configuration not stated)	-91.6
Cc1cc2n(n1)CC(CNCc1ccc(Oc3ccccc3)nc1)CN2 (configuration not stated)	58.9
CC(=O)Nc1nc(C(=O)NCCOc2ccc(C)cc2)cs1	-4.82
Cc1cccc(OCCNC(=O)CN2CCCC2c2noc(C)n2)c1 (configuration not stated)	31.6
Cc1cc(=O)n2nc(Oc3cccc(I)c3)sc2n1	56.4
N#Cc1ccc(NCCCN2C(=O)COc3ccccc32)nc1	-30.6
Cc1ccccc1COCCOCn1c(C)cc(=O)[nH]c1=O	-70.8
CCN(CC1CCOC1)S(=O)(=O)Cc1ccccc1Cl (configuration not stated)	-53.1
Cc1nnc(SCC(=O)NCc2ccc3c(c2)CCC(=O)N3)s1	-34.4

Structure (SMILES)	INHIBITION [%]
Cn1cc(N2CC3(CCN(Cc4ccsc4)CC3)OCC2=O)cn1	-22.1
Cc1nc(C2(O)CCCNCC2)sc1CCOc1ccccc1 (configuration not stated)	-48.5
CN1C(=O)CN(C(=O)c2ccc(=O)n(C)c2)c2ccccc21	-50.5
CCn1nc(C)c(C(=O)N2CCC(Nc3ccc(C)nn3)CC2)c1C	-18.1
Cc1ccc(-c2nn(-c3cccc(F)c3)cc2CN(C)CCO)o1	50.5
CC(=O)N(Cc1ncc(C(C)C)o1)C1CCN(CCn2cccn2)C1 (configuration not stated)	-150
Cc1nc(CN(C)c2nccc(N(C)C)n2)cs1	27.2
CN1CCC(c2cccc(Cc3ccc(F)cc3)n2)CC1	0.302
CN1CCN(C(=O)[C@H]2C[C@@H]3CCN(c4ncc(F)cn4)C[C@@H]3O2)CC1	-116
Cc1cc(-c2cnc(N3CCCCCC3)nc2-c2cccnc2C)on1	3.45
O=c1c(NCc2ccncc2)c(NCC(O)CN2CCOCC2)c1=O (configuration not stated)	-27
O=C1C[C@@H]2CC[C@H](CN1)N2C(=O)Cc1ccsc1	-114
Cc1c(C(=O)NCC(C)C)nnn1-c1cccc2c1CCN(C)C2	26.2
COCCN1C(=O)CO[C@H]2CN(Cc3ccccc3Cl)C[C@@H]21	-123
Clc1ccc2nc(N3CCC(NCCCC4CCOC4)CC3)sc2c1 (configuration not stated)	66.2
CS(=O)(=O)N1CCN(C(=O)C2CSCCC(=O)N2)CC1 (configuration not stated)	-38.6
CN(Cc1ccc(-n2cccn2)cc1)c1cc(N)nc(N)n1	41.7
Cn1cc(NC(=O)N2CCCC2c2cccnc2)ccc1=O (configuration not stated)	-8.15
O=C1NCc2ccccc2CC12CCCN(CCCc1ccccc1)C2 (configuration not stated)	39.2
CCN(CC)c1ccc(NS(=O)(=O)c2cccnc2)cn1	59.3
CC1CCN(S(=O)(=O)c2cccn(CC(=O)NC(C)(C)C)c2=O)CC1	-129
